RTF Ca sens inh: cardiac RTF calcium desensitization. P19429+P45379. IANBD-labeled cardiac RTF, Ca2+ fluorescence. inhibition, % at 7.15 µM. AID 493244. hit rate 0.12% among 340,000;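 active = inhibition above the mean inhibition of all tested compounds plus 3 SD, cut at about 17% in these data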;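 note: assay run at fixed EC70 calcium of 1.6 mM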
eLon inh: inhibits E. coli Lon protease; purified E. coli Lon protease, fluorescence polarization; inhibition, % at 7.94 µM; hit rate 0.42% among 360,000; P0A9M0; in the data active = inhibition above about 13%, passing the limit was not always enough;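 note: 0% = enzyme with probe and DMSO and 100% = no enzyme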
C-LANA FP: blocks KSHV LANA C-terminal domain binding to DNA. MBP-C-LANA/FAM-LBS DNA binding, fluorescence polarization. inhibition, % at 9 µM. hit rate 0.078% among 340,000;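 active = highest replicate inhibition at or above 60% at 9 µM, even if other replicates fall short; inactive = all replicates below 60% inhibition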;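 note: 0% = neutral control wells and 100% = 4 µM acridine orange control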
Keap1-Nrf2 PPI: Keap1-Nrf2 (human) interaction inhibition; hit rate 0.15% among 340,000; Keap1 Kelch-Nrf2 peptide fluorescence polarization, 1536-well; inhibition, % at 9.4 µM; in the data active = inhibition above about 12%; inconclusive = no clear call, values can overlap the other calls; inactive = below about 7.3%;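 note: human Keap1 Kelch domain with fluorescein labeled Nrf2 9mer peptide probe; 0% = neutral control wells and 100% = peptide positive control; higher means more block of Keap1 binding to Nrf2 peptide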
cardiac RTF act: increases calcium sensitivity of human cardiac regulated thin filaments | activation, % at 7.2 µM | P19429+P45379 | IANBD-labeled TnC RTF fluorescence at EC20 calcium; 0% EC20 calcium, 100% full calcium | AID 493008 | hit rate 0.24% among 340,000;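 active = activation above the mean over all tested compounds plus 3 SD, cut at about 30% in these data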;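 note: rise in fluorescence read as greater calcium sensitivity of cardiac thin filaments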
eLon confirm: E. coli Lon inhibition confirmation; shares compounds with eLon inh; purified E. coli Lon, fluorescence polarization; hit rate 31% among 1,400; inhibition, % at 7.94 µM; in the data active = inhibition above about 16%;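 note: 0% = enzyme with probe and DMSO and 100% = no enzyme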
Numbers without * were called inactive. Rows were chosen to be rich in hits. Some 0.82% of all compounds tested hit in one or more screens of this group.

What do the screens show for `COc1ccc(NC(=O)c2cccc(N3C(=O)c4cccc([N+](=O)[O-])c4C3=O)c2)cc1`?
RTF Ca sens inh: -7.6; eLon inh: 18.7*; C-LANA FP: 1.4; Keap1-Nrf2 PPI: 1.3; cardiac RTF act: -3.6; eLon confirm: -0.1

What do the screens show for `CCOc1ccc(CNC(=O)CN2C(=O)CSc3ccc(S(=O)(=O)N4CCOCC4)cc32)cc1OC`?
RTF Ca sens inh: -9.3; eLon inh: 64.5*; C-LANA FP: 0.6; Keap1-Nrf2 PPI: 3.6; cardiac RTF act: 2.6; eLon confirm: 0.2

How did CCCCN1C(=O)C(CC(=O)NCC2CCCCC2)CC(C(=O)N2CCCCCC2)=C1C (stereo unspecified) do in these assays?
eLon inh: -2.5

Results for O=C(NC1CCCCC1)C1c2ccccc2OCC(=O)N1Cc1ccc2c(c1)OCO2 (stereo unspecified) ?
eLon inh: 2.3

How did O=C(O)CN1C(=O)/C(=C\c2ccc(OC(=O)c3ccco3)cc2)SC1=S do in these assays?
RTF Ca sens inh: -7.3; eLon inh: -190.0; C-LANA FP: -16.4; Keap1-Nrf2 PPI: -12.0; cardiac RTF act: 5.8

How did COc1ccccc1N1C(=O)c2cccc3c(N(C)CCO)ccc(c23)C1=O do in these assays?
RTF Ca sens inh: -63.2; eLon inh: 175.6*; C-LANA FP: 47.6; Keap1-Nrf2 PPI: 10.0; cardiac RTF act: 51.6*; eLon confirm: 76.1*

What do the screens show for `O=C1C(Br)=Cc2cccc3cccc1c23`?
RTF Ca sens inh: -18.2; eLon inh: 67.7*; C-LANA FP: 2.1; Keap1-Nrf2 PPI: -0.8; cardiac RTF act: 14.6; eLon confirm: 56.6*

What do the screens show for `CC(C)NC(=O)C1(C#N)C=C1c1ccccc1` (stereo unspecified)?
eLon inh: -4.8

How did Cc1ccc(C2N(c3ccccc3)C(=O)N3CCCN23)cc1 (stereo unspecified) do in these assays?
RTF Ca sens inh: 8.1; eLon inh: 36.0*; C-LANA FP: -3.3; Keap1-Nrf2 PPI: -2.3; cardiac RTF act: -3.5; eLon confirm: -11.0

How did CCCCCC(C)NC(=O)c1cc(S(=O)(=O)N2CCCCC2)ccc1N1CCOCC1 (stereo unspecified) do in these assays?
RTF Ca sens inh: 2.7; eLon inh: 22.0*; C-LANA FP: 0.2; Keap1-Nrf2 PPI: 2.6; cardiac RTF act: -0.3; eLon confirm: 5.6

Results for O=C(COC(=O)c1cccnc1Cl)Nc1ccc(N2CCOCC2)cc1 ?
eLon inh: -2.0

What do the screens show for `CC1CCc2sc(C(=O)N(C)CC(=O)Nc3cccc(F)c3)cc2C1` (stereo unspecified)?
RTF Ca sens inh: 3.1; eLon inh: 16.1*; C-LANA FP: -1.3; Keap1-Nrf2 PPI: -2.2; cardiac RTF act: 0.8; eLon confirm: -3.7

How did CC(=O)c1cc(-c2ccccc2)[nH]c1N1CCOCC1 do in these assays?
RTF Ca sens inh: -36.3; eLon inh: 63.5*; C-LANA FP: -0.8; Keap1-Nrf2 PPI: -3.8; cardiac RTF act: 12.4; eLon confirm: -0.8

How did CCc1cc(=O)oc2cc(OC(=O)CN3C(=O)NC4(CCCC4)C3=O)ccc12 do in these assays?
RTF Ca sens inh: -3.5; eLon inh: 7.0; C-LANA FP: 0.0; Keap1-Nrf2 PPI: -26.1; cardiac RTF act: 2.0

How did CCN(CC)S(=O)(=O)c1cccc(C(=O)N/N=C2\CCCC(=O)C2)c1 do in these assays?
RTF Ca sens inh: -9.9; eLon inh: 87.0*; C-LANA FP: 11.4; Keap1-Nrf2 PPI: 1.3; cardiac RTF act: -2.8; eLon confirm: -27.0

How did COc1ccc(C(C)(NC(C)=O)c2nc(-c3ccc(F)cc3OC)cs2)cc1 (stereo unspecified) do in these assays?
eLon inh: 1.4

What do the screens show for `O=C1C(NS(=O)(=O)c2cccs2)=C(N2CCN(c3cccc(Cl)c3)CC2)C(=O)c2ccccc21`?
RTF Ca sens inh: -3.6; eLon inh: 19.4*; C-LANA FP: -0.7; Keap1-Nrf2 PPI: -7.4; cardiac RTF act: 6.7; eLon confirm: 32.0*

What do the screens show for `O=C(NCC1COc2ccccc2O1)c1cccc(S(=O)(=O)N2CCN(c3ccccc3)CC2)c1` (stereo unspecified)?
RTF Ca sens inh: -0.6; eLon inh: -1.6; C-LANA FP: -0.6; Keap1-Nrf2 PPI: -0.9; cardiac RTF act: -10.9

Results for O=S(=O)(Nc1ccc(O)c(NS(=O)(=O)c2ccccc2)c1)c1ccccc1 ?
RTF Ca sens inh: 0.5; eLon inh: 17.5*; C-LANA FP: 1.0; Keap1-Nrf2 PPI: -2.3; cardiac RTF act: 4.9; eLon confirm: 2.6

Results for CN(Cc1ccc(Cl)c(Cl)c1)C(c1cc2ccccc2o1)c1nnnn1C(C)(C)C (stereo unspecified) ?
eLon inh: -1.9

What do the screens show for `CC1(C)CC(=O)C2=C(C1)Nc1ccccc1NC2c1ccccc1F` (stereo unspecified)?
RTF Ca sens inh: -9.1; eLon inh: 33.5*; C-LANA FP: 6.7; Keap1-Nrf2 PPI: -1.3; cardiac RTF act: 4.0; eLon confirm: 2.2

What do the screens show for `CCOC(=O)C1=CCN(S(=O)(=O)c2ccc(C)cc2)C1c1cccc(F)c1` (stereo unspecified)?
eLon inh: 7.9

What do the screens show for `CC(=O)/C(C[N+]1(C)CCCCC1)=N\O`?
RTF Ca sens inh: -1.4; eLon inh: 22.6*; C-LANA FP: -1.9; Keap1-Nrf2 PPI: -4.9; cardiac RTF act: 12.5; eLon confirm: -1.5

Results for COCC1CCN(Cc2c(C(=O)N3CCN(C4CCCCC4)CC3)nc3ccccn23)C1 (stereo unspecified) ?
RTF Ca sens inh: -12.7; eLon inh: 25.8*; C-LANA FP: 2.2; Keap1-Nrf2 PPI: -2.8; cardiac RTF act: 10.1; eLon confirm: -2.9

How did CCOC(=O)c1c(C)oc2c1c(C=NCc1ccccn1)c(O)c1ccccc12 do in these assays?
RTF Ca sens inh: -38.0; eLon inh: 123.6*; C-LANA FP: 2.9; Keap1-Nrf2 PPI: -2.4; cardiac RTF act: 13.5; eLon confirm: 134.8*

What do the screens show for `CCc1cc(-c2cnnn2Cc2ccccc2)ccc1-c1cn(CC(C)C)nn1`?
eLon inh: -5.3

How did COc1ccc(/C=N/N(C)C2=NS(=O)(=O)c3ccccc32)cc1 do in these assays?
RTF Ca sens inh: -4.6; eLon inh: 7.0; C-LANA FP: -0.2; Keap1-Nrf2 PPI: -2.7; cardiac RTF act: 4.2

How did O=C(O)c1ccc2c(c1)C1C=CCC1C(c1ccncc1)N2 (stereo unspecified) do in these assays?
RTF Ca sens inh: -3.7; eLon inh: 7.2; C-LANA FP: 2.5; Keap1-Nrf2 PPI: -6.2; cardiac RTF act: -0.2

What do the screens show for `Cc1ccc(CNc2ccc(O)cc2)cc1`?
RTF Ca sens inh: -2.0; eLon inh: 19.8*; C-LANA FP: 0.2; Keap1-Nrf2 PPI: -5.8; cardiac RTF act: 0.5; eLon confirm: -24.5

Results for O=C(NCc1ccco1)c1cccc2c1C(=O)c1ccc(/C=C/c3ccccc3)cc1S2(=O)=O ?
RTF Ca sens inh: 1.8; eLon inh: -31.2; C-LANA FP: 1.2; Keap1-Nrf2 PPI: -3.3; cardiac RTF act: -1.9

What do the screens show for `Cc1ccc(OCCNC(=O)c2cc(C3CC3)nc3c2cnn3C(C)C)cc1`?
RTF Ca sens inh: -2.5; eLon inh: active; C-LANA FP: -1.4; Keap1-Nrf2 PPI: -0.9; cardiac RTF act: -3.3; eLon confirm: -32.7

Results for COCCCn1c(=NC(C)=O)c(C#N)cc2c(=O)n3cccc(C)c3nc21 ?
eLon inh: -8.0
